Measured values: article PMC11006913
Residue numbers refer to the chain shown, from its start.

Experiments:
Assay in all cases: PBM; 200 nM protein, PBS
Settings in all cases: dsDNA, one strand shown
SIX6 [1] = target: T1, SIX6 (Homo sapiens, UniProt O95475 114-200, T165P)
T1 sequence: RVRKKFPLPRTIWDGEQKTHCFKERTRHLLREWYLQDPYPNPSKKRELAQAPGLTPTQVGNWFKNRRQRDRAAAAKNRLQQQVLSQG

SIX6 [2] = target: T2, SIX6 (Homo sapiens, UniProt O95475 114-200, T165I)
T2 sequence: T1 sequence with P52I

NKX2-6 = target: T3, NKX2-6 (Homo sapiens, UniProt A6NCS4 118-204, F151L)
T3 sequence: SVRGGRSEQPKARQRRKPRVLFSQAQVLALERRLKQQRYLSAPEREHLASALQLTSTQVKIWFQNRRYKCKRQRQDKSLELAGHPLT

| Sequence | binding signal (SIX6 [1]) | binding signal (SIX6 [2]) | binding signal (NKX2-6) |
| --- | --- | --- | --- |
| CGGCGCCG | 9.09 upbm affinity estimate (log intensity, higher = more binding, comparable within an allelic series) | 8.84 upbm affinity estimate (log intensity, higher = more binding, comparable within an allelic series) |  |
| CAAGTGCC |  |  | 10.6 upbm affinity estimate (log intensity, higher = more binding, comparable within an allelic series) |
